Drawing on PubChem BioAssay (NCI), this text covers growth for 9 compounds.

Some test systems named below: MOLT-4 leukemia; SR leukemia; RPMI-8226 leukemia; OVCAR-8 ovarian; OVCAR-5 ovarian; OVCAR-4 ovarian; SK-OV-3 ovarian; IGROV1 ovarian; OVCAR-3 ovarian; HS 578T breast; NCI/ADR-RES ovarian; BT-549 breast; MDA-MB-435 melanoma; SW-620 colon; MCF7 breast; HCT-116 colon; HCC-2998 colon; KM12 colon; T-47D breast.
Holding throughout (assay): NCI-60 one-dose screen, 48 h (100 = growth as untreated, 0 = no growth, -100 = all killed)
Details in all cases: 10 µM unless noted

Compounds without any hit were thinned out: in the full panel of roughly 83,000, 20% have a hit.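 Assay: single dose, 48 h. Readout: percent growth (0 = no net growth; negative = cell death). Active: <10.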 A number with no mark means an inactive call. Activity calls are given as the source filed them.

As for `CCOP(=O)(Nc1ccc2c(c1)/C(=N/NC(N)=S)c1ccccc1-2)OCC`, the growth in the assay with MOLT-4 leukemia is 92%; in the assay on SR leukemia, 109%; with RPMI-8226 leukemia it was 93.5%; with OVCAR-8 ovarian, 94.7%; in the assay with OVCAR-5 ovarian, 105%; with OVCAR-4 ovarian, 96.9%. Besides, the growth is 114% in the assay on SK-OV-3 ovarian; 132% in the assay with IGROV1 ovarian; 105% in the assay on OVCAR-3 ovarian; 82% in the assay on HS 578T breast; 100% in the assay on NCI/ADR-RES ovarian; 101% with BT-549 breast. For the same compound, the growth in the assay with MDA-MB-435 melanoma was 107%; with SW-620 colon, 115%; with MCF7 breast, 69.6%; in the assay with HCT-116 colon, 103%; in the assay on HCC-2998 colon, 119%; in the assay with KM12 colon, 88.9%.

As for `CCOC(=O)CCN(C)C1=Nc2ccc(Cl)cc2C(c2ccccc2)=[N+]([O-])C1`, the growth was 94.1% in the assay on MOLT-4 leukemia; 85.8% in the assay on SR leukemia; 106% in the assay with RPMI-8226 leukemia; 101% with OVCAR-8 ovarian; 109% in the assay on OVCAR-5 ovarian; 99.4% with OVCAR-4 ovarian. For the same compound, the growth was 106% with SK-OV-3 ovarian; 107% in the assay on IGROV1 ovarian; 96% with HS 578T breast; 104% with NCI/ADR-RES ovarian; 101% in the assay with T-47D breast; 88.9% with BT-549 breast. In addition, the growth is 115% with MDA-MB-435 melanoma; 104% with SW-620 colon; 112% in the assay with HCT-116 colon; 102% in the assay on HCC-2998 colon; 104% with KM12 colon.

Consider `COc1ccc(C/C(C)=C(\c2ccc(OCCN3CCOCC3)cc2)c2ccc(OC(=O)Cc3ccccc3)cc2)cc1`, for which the growth with MOLT-4 leukemia is -14.5% (active); in the assay on SR leukemia it was -38.2% (active); with RPMI-8226 leukemia, -42.4% (active); in the assay on OVCAR-8 ovarian it was -1.48% (active); with OVCAR-5 ovarian, 3.16% (active); in the assay on OVCAR-4 ovarian, 4% (active). The growth with SK-OV-3 ovarian was 0.737% (active); in the assay on IGROV1 ovarian, 1.9% (active); with HS 578T breast, -42.1% (active); with NCI/ADR-RES ovarian, 5.39% (active); in the assay on T-47D breast, -48.5% (active); with BT-549 breast, -70.4% (active). Further, the growth is -58.9% (active) in the assay on MDA-MB-435 melanoma; -63% (active) in the assay on SW-620 colon; -53.1% (active) in the assay on MCF7 breast; -89.7% (active) in the assay on HCT-116 colon; -64.3% (active) with HCC-2998 colon; -35.2% (active) in the assay with KM12 colon.

With `C[N+](C)(C)Cc1cc(Cl)ccc1O`, the growth is 96.9% in the assay on MOLT-4 leukemia; 104% in the assay on SR leukemia; 76.3% in the assay with RPMI-8226 leukemia; 99.4% in the assay on OVCAR-8 ovarian; 101% in the assay on OVCAR-5 ovarian; 92.8% with OVCAR-4 ovarian. For the same compound, the growth in the assay with SK-OV-3 ovarian is 110%; in the assay on IGROV1 ovarian, 95.1%; in the assay with HS 578T breast, 103%; with NCI/ADR-RES ovarian it was 104%; with T-47D breast it was 99.4%; with BT-549 breast, 91.9%. Further, the growth in the assay with MDA-MB-435 melanoma is 106%; in the assay with SW-620 colon, 97.9%; in the assay on MCF7 breast, 104%; in the assay with HCT-116 colon it was 106%; with HCC-2998 colon, 104%; in the assay on KM12 colon it was 108%.

With `O=[N+]([O-])c1ccc(OP(=O)(CCl)N(CCCl)CCCl)cc1` (stereo unspecified), the growth was 89.7% in the assay with MOLT-4 leukemia; 87.9% in the assay on SR leukemia; 104% in the assay on RPMI-8226 leukemia; 100% with OVCAR-8 ovarian; 99.6% in the assay with OVCAR-5 ovarian; 104% in the assay with OVCAR-4 ovarian. Besides, the growth was 106% in the assay with SK-OV-3 ovarian; 104% with IGROV1 ovarian; 118% with OVCAR-3 ovarian; 101% with NCI/ADR-RES ovarian; 93.8% in the assay on T-47D breast; 93.6% with BT-549 breast. Moreover, the growth in the assay with MDA-MB-435 melanoma is 104%; with SW-620 colon it was 102%; with MCF7 breast, 92.5%; with HCT-116 colon, 97.9%; with HCC-2998 colon it was 105%; with KM12 colon it was 101%.

In the case of `COC(=O)C1CCC(NC(=O)c2csc([C@@H](C[C@H](C(C)C)N(C)C(=O)[C@@H](NC(=O)[C@H]3CCCCN3C)C(C)C)OC(C)=O)n2)CC1` (stereo partly specified), the growth in the assay with MOLT-4 leukemia is 18.1%; with SR leukemia, 20.1%; in the assay on RPMI-8226 leukemia, 25.7%; in the assay with OVCAR-8 ovarian it was 19.3%; with OVCAR-5 ovarian it was 53%; with OVCAR-4 ovarian it was 45.3%. Besides, the growth was 20.8% in the assay with SK-OV-3 ovarian; 28.3% with IGROV1 ovarian; 42.6% in the assay on HS 578T breast; 11.8% in the assay on NCI/ADR-RES ovarian; 64.4% in the assay on T-47D breast; -20.7% (active) in the assay on BT-549 breast. Besides, the growth is -48.5% (active) in the assay with MDA-MB-435 melanoma; 28.1% in the assay on SW-620 colon; 19.4% in the assay with MCF7 breast; 5.04% (active) with HCT-116 colon; 20.2% in the assay on HCC-2998 colon; 9.7% (active) with KM12 colon.

Take `Fc1ccc2c(c1)c(-c1nc(-c3c[nH]c4ncccc34)cs1)cn2CCCCN1CCCCC1`: the growth in the assay on MOLT-4 leukemia is -67.7% (active); with SR leukemia it was -60.2% (active); in the assay on RPMI-8226 leukemia it was -49.6% (active); with OVCAR-8 ovarian it was -82.9% (active); in the assay on OVCAR-5 ovarian it was -68.2% (active); with OVCAR-4 ovarian it was -23.8% (active). Besides, the growth in the assay with SK-OV-3 ovarian is -72.6% (active); in the assay on IGROV1 ovarian, -60.5% (active); in the assay with HS 578T breast, -28.6% (active); in the assay on NCI/ADR-RES ovarian, -64.1% (active); in the assay on T-47D breast, -68.8% (active); with BT-549 breast, 75.7%. Besides, the growth was -87.2% (active) in the assay with MDA-MB-435 melanoma; -73.7% (active) in the assay with SW-620 colon; -75.3% (active) with MCF7 breast; -97.9% (active) in the assay on HCT-116 colon; -19% (active) in the assay with HCC-2998 colon; -66.9% (active) in the assay on KM12 colon.

With `CN1CC(=O)N(O)C1(C)c1cccnc1` (stereo unspecified), the growth is 97.2% in the assay on MOLT-4 leukemia; 92% in the assay with SR leukemia; 105% with RPMI-8226 leukemia; 99.3% in the assay on OVCAR-8 ovarian; 95.6% in the assay with OVCAR-5 ovarian; 111% in the assay with OVCAR-4 ovarian. For the same compound, the growth in the assay on SK-OV-3 ovarian is 91.6%; in the assay with IGROV1 ovarian, 102%; with HS 578T breast, 108%; in the assay with NCI/ADR-RES ovarian it was 104%; in the assay with T-47D breast, 93.4%; in the assay with BT-549 breast it was 95.7%. In addition, the growth in the assay with MDA-MB-435 melanoma is 97.4%; with SW-620 colon, 111%; in the assay on MCF7 breast, 98.7%; in the assay with HCT-116 colon, 102%; in the assay with HCC-2998 colon, 98.7%; in the assay with KM12 colon it was 108%.

With `CC(=O)C(c1c(O)c2ccccc2oc1=O)c1cc(=O)oc2c1ccc1ccccc12` (stereo unspecified), the growth in the assay on MOLT-4 leukemia was 90.2%; with SR leukemia, 92.5%; in the assay with RPMI-8226 leukemia, 94%; in the assay with OVCAR-8 ovarian it was 99.4%; in the assay with OVCAR-5 ovarian, 99.4%; with OVCAR-4 ovarian, 101%. Besides, the growth with SK-OV-3 ovarian was 94.6%; in the assay on IGROV1 ovarian, 106%; with HS 578T breast, 91.5%; with NCI/ADR-RES ovarian, 99.6%; with T-47D breast, 84.3%; in the assay with BT-549 breast, 87.9%. The growth in the assay on MDA-MB-435 melanoma was 103%; in the assay on SW-620 colon, 99%; in the assay with MCF7 breast it was 91.3%; in the assay with HCT-116 colon, 92.3%; in the assay on HCC-2998 colon it was 104%; with KM12 colon, 109%.
